In PubChem BioAssay (NCI):
About 83,000 compounds went through this panel and 20% of them were active in at least one assay; those are over-represented in the sample as a whole.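 Compound tested at a single concentration for 48 hours in 96-well plates; a percent growth value below 10 was scored as active.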 Activity calls are given as the source filed them.

Each compound was assayed on MOLT-4 leukemia (assay: NCI-60 one-dose screen, 48 h (100 = growth as untreated, 0 = no growth, -100 = all killed)). Settings: 10 µM unless noted.
Method: Growth inhibition of the MOLT-4 human tumor cell line is measured as a screen for anti-cancer activity. Cells are grown in 96 well plates and exposed to the test compound for 48 hours. Compounds are tested at a single concentration, which is 10^-5 M for most compounds. The reported endpoint is percent growth (GI% or GIPRCNT), where numbers from 0 - 100% represent growth inhibition, and numbers from -100% - 0 represent cell death. For example, a value of 40 represents 60% growth inhibition. A value of 0 means no net growth occurred over the course of the experiment. A value of -40 indicates 40% of cells at the beginning of the experiment died by the end of the experiment. A value of -100 means all cells are dead at the end of the experiment.
NCI-60 Human Tumor Cell Lines Screen was performed using the standard one-dose NCI protocol, which is described in more detail at https://dtp.cancer.gov/discovery_development/nci-60/default.htm.
Compounds with GIPRCNT values below 10 were considered active. Activity score was based on GIPRCNT using the following formula: […]
Score is 0 for GIPRCNT values of 100 or above, 50 for GIPRCNT values of 0, and 100 for GIPRCNT values of -100.
In the case of `CSc1nc2c(c(=O)[nH]1)C(c1ccc(Cl)cc1)C1=C(N2)/C(=C/c2ccc(Cl)cc2)CNC1` (stereo not given), the growth is reported as 18.7% (inactive).
With `CCC(=O)Nc1ccccc1C#C/C=C\C#Cc1ccccc1C(F)(F)F` the growth was 74.2% (inactive).
For `COc1ccc(-c2oc3cc(O)c(OC)c(O)c3c(=O)c2OC)cc1O`, the growth was 14.4% (inactive).
With `CCN1CCN(c2cc(-c3cn[nH]c3-c3cc(C)cc(OC)c3)nc(-c3cccnc3)n2)CC1` the growth was 52% (inactive).
With `COc1cccc(CCC2C(=O)CCCC2=O)c1` the growth was 92.1% (inactive).
For `N#Cc1cccc(/C=C(/C(=O)c2ccccc2)c2ccccc2)c1`, the growth was 4.97% (active).
With `COc1ccc(C(=O)COc2cccc(/C=C3\Oc4ccc5ccccc5c4C3=O)c2)cc1` the growth was 18.9% (inactive).
`CN(C)c1nc(-c2ccco2)n2nc(-c3ccco3)cc2n1` was tested, and the growth was 97.3% (inactive).
`Cc1c(N(C)CS(=O)(=O)O)c(=O)n(-c2ccccc2)n1C` was tested, and the growth was 83% (inactive).
In the case of `O=C1Nc2ccc(F)cc2/C1=C/c1nc(-c2ccc(F)cc2)n2ccccc12`, the growth is reported as 103% (inactive).
With `COc1cc(/C=C/C(=O)c2c(-c3ccc(F)cc3)nc3sc(C)nn23)cc(OC)c1OC` the growth was 13.4% (inactive).
For `CC(=O)O[C@H]1C(=O)[C@@]2(C)C([C@H](OC(=O)c3ccccc3)[C@]3(O)C[C@H](OC(=O)[C@H](O)[C@@H](NC(=O)c4ccccc4)c4ccccc4)C(C)=C1C3(C)C)[C@]1(OC(C)=O)CO[C@@H]1C[C@@H]2O` (stereo not given in full), the growth was 28.3% (inactive).
With `O=c1c(O)cccn1CCCNCCCN(CCCn1cccc(O)c1=O)CCCn1cccc(O)c1=O` the growth was 160% (inactive).
For `c1ccc(-n2nnnc2-c2cccc3ccccc23)cc1`, the growth was 29.8% (inactive).
`CCOc1cc(C(C)(C)C)ccc1C1=N[C@H](c2ccc(Cl)cc2)[C@H](c2ccc(Cl)cc2)N1C(=O)N1CCN(CC#Cc2cccc3c2CN([C@@H]2CCC(=O)NC2=O)C3=O)CC1` was tested, and the growth was -13.3% (active).
`c1ccc2cc(C[n+]3ccn(CCCCCCCn4cc[n+](Cc5ccc6ccccc6c5)c4)c3)ccc2c1` was tested, and the growth was 56.1% (inactive).
In the case of `CSC1=Nc2c(c(C)c(-c3ccccc3)n2CCCN2CCCCC2)C2=NC(=O)C[C@H](C)N12`, the growth is reported as 67.6% (inactive).
In the case of `O=C1c2nsnc2C(=O)c2c(F)c(F)c(F)c(F)c21`, the growth is reported as -26.6% (active).
`Cc1cc(C(C)(C)c2cc(C)c(O)c(CN(C)C)c2)cc(CN(C)C)c1O` was tested, and the growth was 87.4% (inactive).
In the case of `O=C(Nc1cccc(-n2cc(-c3ccncc3)c(-c3ccc(O)c(Cl)c3)n2)c1)Nc1ccc(Cl)c(C(F)(F)F)c1`, the growth is reported as -20.6% (active).
With `CN1COc2ccc3ccccc3c2C1` the growth was 90.6% (inactive).
For `CCOc1ccccc1C(=O)OCC(=O)Nc1cccc(S(=O)(=O)N(C)C)c1`, the growth was 105% (inactive).
In the case of `CCn1c2c(c3ccccc31)SC1c3cccn3CCN1C2=S` (stereo not given), the growth is reported as 88.8% (inactive).
`Cc1c(NCc2nnc3n(Cc4ccccc4)c(=O)c4c5c(sc4n23)CCCC5)c(=O)n(-c2ccccc2)n1C` was tested, and the growth was 52.7% (inactive).
For `O=C(CSCC(=O)N/N=C/c1ccccc1O)N/N=C\c1ccccc1O`, the growth was -4.94% (active).
`C/C(=N/N=C(N)N)c1ccc(N)cc1` was tested, and the growth was 109% (inactive).
`COc1ccc(-c2nn(-c3ccccc3)cc2/C=C2\SC(=S)N(CCc3ccc(O)cc3)C2=O)cc1` was tested, and the growth was 68.3% (inactive).
With `COc1cc(/C=C/C(=O)c2c(-c3ccc(Cl)cc3)nc3sc(C)nn23)cc(OC)c1OC` the growth was 48.3% (inactive).
`O=C1c2ccccc2-c2c1nc1ccccc1[n+]2[O-]` was tested, and the growth was 95.8% (inactive).
In the case of `CCC1(c2ccccc2)Oc2ccccc2-n2c(C#N)c3ccccc3c2C1=O` (stereo not given), the growth is reported as 91% (inactive).
`C=C(C[C@](O)(C(=O)/C=C/c1ccc(Cl)cc1)C(=O)OC)c1ccccc1` was tested, and the growth was 62.9% (inactive).
In the case of `O=c1cc(-c2cccnc2)oc2c1ccc1ccccc12`, the growth is reported as 103% (inactive).
For `CC[N+](CC)(CCOCCOCC[N+](CC)(CC)Cc1ccc([N+](=O)[O-])cc1)Cc1ccc([N+](=O)[O-])cc1`, the growth was 84.8% (inactive).
For `CCN(CC)c1ccc(CN(CC(=O)c2ccc(Cl)c(Cl)c2)Cc2ccccc2)cc1`, the growth was 98% (inactive).
For `CCN(CC)CCOc1ccccc1-n1c(C)ccc1-c1ccccc1`, the growth was -35.2% (active).
With `O=C1CC(=O)N(c2ccccc2)O1` the growth was 114% (inactive).
In the case of `CCC(c1ccccc1)c1noc(CCN(CC)CC)n1` (stereo not given), the growth is reported as 83% (inactive).
With `CCc1ccc(CCN2C(=O)c3ccccc3C2=O)nc1` the growth was 109% (inactive).
In the case of `COc1ccc(OC)c(/C=C/c2nc(=S)n(-c3ccc(Cl)cc3)[nH]2)c1`, the growth is reported as 52.8% (inactive).
In the case of `O=C1/C(=C/c2ccc([N+](=O)[O-])o2)Oc2ccc(Br)cc21`, the growth is reported as 1.28% (active).
